Reference: PubChem BioAssay (NCATS)
Records with an inconclusive call do not appear. Active and inactive are the calls of the source. Unless noted, calls come from the whole dose curve; as a rule, active = well fitted curve in the direction sought with a large enough effect; inconclusive = small, poorly fitted or top-dose-only effect, or another doubt; inactive = no such curve, though single readings can be large; an effect the other way counts as inactive or inconclusive.

How the values were obtained:
[1] = AP1 Signaling Pathway (AID 357; active = well fitted curve in either direction with a large enough effect, not every such curve was filed as active;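 note: ME-180 reporter cells stimulated with EGF at its EC50 level; % is set by controls: 0 for no effect and ±100 for the full control effect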); settings: ME-180 AP-1-bla reporter, EGF-induced, beta-lactamase ratio, 5 h; at 7.69 µM (top of the series) unless noted
Outline: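 A ratiometric CCF4 readout (405 nm excitation; 460 and 530 nm emission) quantified AP-1-driven beta-lactamase in ME-180 cells after 5 h with compound and EC50 EGF; AC50 values were derived for activators and inhibitors.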

[2] = NFAT Signaling Pathway (AID 444; active = well fitted curve in either direction with a large enough effect, not every such curve was filed as active;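 note: carbachol stimulus at about its EC50 of 1 µM final; % is set by controls: 0 for no effect and ±100 for the full control effect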); settings: Jurkat NFAT-bla M1, carbachol, beta-lactamase ratio, 5 h; at 7.69 µM (top of the series) unless noted
Outline: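 Jurkat cells carrying an NFAT-driven β-lactamase reporter and co-transfected muscarinic M1 receptor were treated with compound plus carbachol (1 uM final, an EC50 level) for 5 h at 37 °C. CCF4 loading followed for 1 h at RT; 460/530 nm ratio gave %activity.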

[3] = Stat Signaling Pathway (AID 446; active = well fitted curve in either direction with a large enough effect, not every such curve was filed as active;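 note: ME-180 cervical cancer cells given 40 pM IL-6 alongside compound; SIE-controlled beta-lactamase reporter measured as 460/530 nm FRET emission ratio; % is set by controls: 0 for no effect and ±100 for the full control effect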); settings: ME-180 SIE beta-lactamase reporter, IL-6 stimulated, 5 h; at 7.69 µM (top of the series) unless noted
Outline: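 Reporter line: ME-180 cervical carcinoma, SIE-beta-lactamase. Treatment: compound with 40 pM IL-6, 5 hrs, 37 C, in low-serum OPTI-MEM with 10 mM HEPES pH 7.3. Detection: 460/530 nm fluorescence.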

[4] = molecular target: Glucocorticoid receptor (Homo sapiens) (UniProt P04150); assay: GR-EFC Redistribution (AID 451; calls by dose curve; note: potency is the fitted concentration of half-maximal effect); settings: CHO-K1 GR-EFC translocation, beta-gal luminescence, 2 h
Outline: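 CHO-K1 cells stably expressing nuclear-localized β-gal enzyme acceptor and GR fused C-terminally to the enzyme donor fragment; ligand-driven nuclear translocation restores β-gal by complementation. Compounds titrated up to 46 uM final, 2 h at 37 °C; luminescence read.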

[5] = molecular target: Mitogen-activated protein kinase 10 (Mus musculus) (UniProt Q61831); assay: JNK3 AlphaScreen Assay (AID 530; active = well fitted curve in either direction with a large enough effect, not every such curve was filed as active;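 note: kinase came from lysate of stimulated human HepG2 cells; signal reports phosphorylation of biotinylated GST-cJun 1-79 at Ser73 with 10 µM ATP; % is set by controls: 0 for no effect and ±100 for the full control effect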)
Outline: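 Inhibitors reduce antibody binding to phosphorylated biotin-cJun, lowering AlphaScreen luminescence. Lysates from HepG2 cells pre-activated by IL-1beta plus TNF-alpha supplied JNK3; compounds were titrated.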

[6] = molecular target: 3',5'-cyclic-AMP phosphodiesterase 4B (Homo sapiens) (UniProt Q07343); assay: qHTS Assay for Inhibitors of PDE-IV (AID 607; active = well fitted activation curve with a large enough effect in the main read-out, with a control signal flat, not every such curve was filed as active; note: % of control where 0% means no effect)
Outline: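 Cell-based read-out of cAMP via a modified cyclic nucleotide-gated channel and membrane potential dye (535/590 nm) in HEK293 cells expressing PDE4 endogenously. Compounds tested up to 22.9 uM final; 100 uM RO 20-1724 reference.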

[7] = qHTS Assay for Lipid Storage Modulators (AID 1519; calls by dose curve); settings: Drosophila S3 cells, BODIPY lipid droplet/cell ratio, laser cytometry, cells loaded with oleic acid; for activity change, negative = inhibition: at 57.5 µM (top of the series)
Outline: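 Cells seeded at 5,000 per well were treated with compounds over a concentration series and loaded with oleic acid (400 uM, as added). Lipid droplet fluorescence (488 nm excitation, 500-530 nm channel) was read by laser-scanning cytometry and normalized to 20 uM Triacsin C.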

[8] = Primary qHTS for small molecule stabilizers of the endoplasmic reticulum resident proteome: Secreted ER Calcium Modulated Protein (SERCaMP) assay (AID 1508630); note: % is set by controls: 0 for no effect and ±100 for the full control effect
Outline: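 GLuc-SERCaMP-expressing SH-SY5Y cells, pretreated 16 h with compound, are challenged with thapsigargin to empty ER calcium stores; after 4 h, coelenterazine is added directly to the medium and luminescence is imaged.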

[9] = molecular target: Cytochrome P450 1A2 (Homo sapiens) (UniProt P05177); assay: p450-cyp1a2 (AID 410; calls by dose curve; note: potency is the fitted concentration of half-maximal effect;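 for activity change, negative = inhibition: -100% = full effect of reference inhibitor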)
Outline: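 20nM CYP1A2 with 100uM Luciferin-ME (at Km) in 100mM KPO4; compound preincubated 10 min, NADPH regeneration added, 60 min at room temperature. Luciferin quantified by luminescence after detection reagent; normalized to 57 uM furafylline.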

[10] = molecular target: Glucocorticoid receptor (Homo sapiens) (UniProt P04150); assay: GR-GFP Redistribution (AID 450;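 active = compounds whose dose series gives a full or clear partial fitted curve of increased nuclear translocation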; note: potency is the fitted concentration of half-maximal effect); settings: U2OS GR-GFP nuclear translocation, laser cytometry, 2 h
[11] = molecular target: Cytochrome P450 3A4 (Homo sapiens) (UniProt P08684); assay: qHTS Assay for Activators of Cytochrome P450 3A4 (AID 885); note: nearly all actives have a fitted effect of over 65% in size
Outline: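 Signal was normalized against complete inhibition by 57 uM ketoconazole. The reaction used 20nM CYP3A4 with 25uM Luciferin-PPXE, 10-min compound preincubation and a 60-min NADPH-supported step at RT.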

[12] = Confirmation and Secondary Assay for Modulators of Hemoglobin Beta Chain Splicing at IVS2 654 locus (AID 910);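 note: per-well total GFP intensity by laser scanning cytometry after 2-day treatment; % of control where 0% means no effect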
Outline: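 HeLa cells stably carrying EGFP interrupted by mutant beta-globin IVS2-654 intron (CMV-driven) were treated with compound for 2 days at 37C; corrected splicing was scored as total peak GFP intensity per well (488 nm excitation, 500-520 nm emission).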

[13] = Confirmation and Secondary Assay for Modulators of Hemoglobin Beta Chain Splicing at IVS2 705 locus (AID 930);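 note: HeLa cells stably expressing the EGFP-705 splicing reporter; GFP fluorescence per well restored by corrected splicing of the IVS2-705 intron in EGFP; % of control where 0% means no effect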
Outline: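 Splice-correction reporter: EGFP cDNA split by beta-globin intron 2 bearing the 705 mutation, stably in HeLa. Compound incubation 2 days, 37C; fluorescent objects 5-250 µm summed per well.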

[14] = molecular target: Ubiquitin carboxyl-terminal hydrolase 1 (Homo sapiens) (UniProt O94782); assay: Inhibitors of USP1/UAF1: Pilot qHTS (AID 504865); note: nearly all actives have a fitted effect of over 35% in size; note: potency is the fitted concentration of half-maximal effect
Outline: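 USP1/UAF1 complex (1nM) preincubated with compound 15 min at room temperature, then Ub-Rho substrate (150nM final) added. Fluorescence read kinetically at 480/540 nm, 6 reads every 60 seconds. Buffer: 50mM HEPES pH 7.8, 0.5mM EDTA, 0.1 mg/ml BSA, 1mM TCEP, 0.01% Tween-20.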

[15] = measured here: cell count channel max response
[16] = measured here: lipid channel max response

Chain of Cytochrome P450 3A4 (Homo sapiens) (P08684 whole entry, looked up): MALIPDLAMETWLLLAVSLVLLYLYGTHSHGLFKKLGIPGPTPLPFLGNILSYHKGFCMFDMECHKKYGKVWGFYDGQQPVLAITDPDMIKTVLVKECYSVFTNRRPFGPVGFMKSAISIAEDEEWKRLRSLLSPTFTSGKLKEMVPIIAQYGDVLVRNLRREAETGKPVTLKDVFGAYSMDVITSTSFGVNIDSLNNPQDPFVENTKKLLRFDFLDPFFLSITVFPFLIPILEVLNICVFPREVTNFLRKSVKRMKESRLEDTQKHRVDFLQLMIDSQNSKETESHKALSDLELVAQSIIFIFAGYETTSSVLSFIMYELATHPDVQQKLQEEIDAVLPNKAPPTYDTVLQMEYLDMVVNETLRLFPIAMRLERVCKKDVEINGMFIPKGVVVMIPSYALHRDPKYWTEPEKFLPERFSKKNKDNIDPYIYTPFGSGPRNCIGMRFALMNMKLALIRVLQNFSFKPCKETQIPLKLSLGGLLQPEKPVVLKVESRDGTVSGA
Chain of Glucocorticoid receptor (Homo sapiens) (P04150 whole entry, looked up, the tested form may be a part): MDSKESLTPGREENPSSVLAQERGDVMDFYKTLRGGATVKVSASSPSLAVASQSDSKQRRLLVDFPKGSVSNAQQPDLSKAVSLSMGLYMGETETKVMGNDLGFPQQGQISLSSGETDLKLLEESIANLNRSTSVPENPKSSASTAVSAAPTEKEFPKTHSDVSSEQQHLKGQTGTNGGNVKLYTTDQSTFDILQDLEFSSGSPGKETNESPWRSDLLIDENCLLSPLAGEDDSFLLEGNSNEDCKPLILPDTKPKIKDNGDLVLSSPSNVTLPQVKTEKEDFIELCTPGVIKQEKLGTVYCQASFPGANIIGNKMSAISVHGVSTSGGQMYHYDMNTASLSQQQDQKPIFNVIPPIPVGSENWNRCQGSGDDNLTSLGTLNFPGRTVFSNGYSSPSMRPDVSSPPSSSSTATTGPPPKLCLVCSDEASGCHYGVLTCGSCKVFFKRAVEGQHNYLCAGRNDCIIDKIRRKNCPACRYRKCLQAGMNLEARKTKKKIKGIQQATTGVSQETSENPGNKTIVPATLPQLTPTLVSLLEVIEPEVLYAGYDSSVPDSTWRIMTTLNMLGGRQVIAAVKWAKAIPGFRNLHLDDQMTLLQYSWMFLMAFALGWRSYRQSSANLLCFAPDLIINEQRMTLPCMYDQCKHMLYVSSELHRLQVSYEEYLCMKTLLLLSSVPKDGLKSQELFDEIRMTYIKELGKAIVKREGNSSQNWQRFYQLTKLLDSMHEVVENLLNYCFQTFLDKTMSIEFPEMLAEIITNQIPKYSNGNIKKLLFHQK
Chain of Cytochrome P450 1A2 (Homo sapiens) (P05177 whole entry, looked up): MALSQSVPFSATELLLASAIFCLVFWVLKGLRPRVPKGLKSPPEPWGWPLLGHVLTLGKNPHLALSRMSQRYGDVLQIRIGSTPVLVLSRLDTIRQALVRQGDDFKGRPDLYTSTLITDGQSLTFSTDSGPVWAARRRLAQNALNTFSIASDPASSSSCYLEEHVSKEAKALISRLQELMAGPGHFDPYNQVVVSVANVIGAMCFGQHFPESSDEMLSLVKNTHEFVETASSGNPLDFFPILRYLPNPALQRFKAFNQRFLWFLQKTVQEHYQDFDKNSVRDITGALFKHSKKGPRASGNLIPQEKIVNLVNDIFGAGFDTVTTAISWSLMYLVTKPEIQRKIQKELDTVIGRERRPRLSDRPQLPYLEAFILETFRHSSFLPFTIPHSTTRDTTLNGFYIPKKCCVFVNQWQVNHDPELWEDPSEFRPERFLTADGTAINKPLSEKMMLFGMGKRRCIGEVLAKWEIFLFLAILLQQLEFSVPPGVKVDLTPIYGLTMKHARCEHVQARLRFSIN
Chain of 3',5'-cyclic-AMP phosphodiesterase 4B (Homo sapiens) (Q07343 whole entry, looked up): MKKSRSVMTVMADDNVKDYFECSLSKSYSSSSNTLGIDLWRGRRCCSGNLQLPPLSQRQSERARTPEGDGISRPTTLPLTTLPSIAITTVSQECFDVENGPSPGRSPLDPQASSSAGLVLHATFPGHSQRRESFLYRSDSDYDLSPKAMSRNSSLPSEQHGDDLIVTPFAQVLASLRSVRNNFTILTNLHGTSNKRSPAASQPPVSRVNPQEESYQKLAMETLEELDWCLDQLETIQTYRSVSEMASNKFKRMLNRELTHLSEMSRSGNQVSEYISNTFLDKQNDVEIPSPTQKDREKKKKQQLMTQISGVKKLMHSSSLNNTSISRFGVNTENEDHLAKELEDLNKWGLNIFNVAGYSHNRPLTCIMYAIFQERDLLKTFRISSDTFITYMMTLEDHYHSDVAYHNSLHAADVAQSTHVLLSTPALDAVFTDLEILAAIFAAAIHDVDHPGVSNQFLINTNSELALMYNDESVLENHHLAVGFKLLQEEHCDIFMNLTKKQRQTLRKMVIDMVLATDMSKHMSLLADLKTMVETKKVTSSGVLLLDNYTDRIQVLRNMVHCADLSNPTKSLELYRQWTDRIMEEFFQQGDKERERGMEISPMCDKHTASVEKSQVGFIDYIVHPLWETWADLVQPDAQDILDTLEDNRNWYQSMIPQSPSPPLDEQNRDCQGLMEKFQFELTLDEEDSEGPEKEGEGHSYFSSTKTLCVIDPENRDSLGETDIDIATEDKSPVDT
Chain of Ubiquitin carboxyl-terminal hydrolase 1 (Homo sapiens) (O94782 whole entry, looked up): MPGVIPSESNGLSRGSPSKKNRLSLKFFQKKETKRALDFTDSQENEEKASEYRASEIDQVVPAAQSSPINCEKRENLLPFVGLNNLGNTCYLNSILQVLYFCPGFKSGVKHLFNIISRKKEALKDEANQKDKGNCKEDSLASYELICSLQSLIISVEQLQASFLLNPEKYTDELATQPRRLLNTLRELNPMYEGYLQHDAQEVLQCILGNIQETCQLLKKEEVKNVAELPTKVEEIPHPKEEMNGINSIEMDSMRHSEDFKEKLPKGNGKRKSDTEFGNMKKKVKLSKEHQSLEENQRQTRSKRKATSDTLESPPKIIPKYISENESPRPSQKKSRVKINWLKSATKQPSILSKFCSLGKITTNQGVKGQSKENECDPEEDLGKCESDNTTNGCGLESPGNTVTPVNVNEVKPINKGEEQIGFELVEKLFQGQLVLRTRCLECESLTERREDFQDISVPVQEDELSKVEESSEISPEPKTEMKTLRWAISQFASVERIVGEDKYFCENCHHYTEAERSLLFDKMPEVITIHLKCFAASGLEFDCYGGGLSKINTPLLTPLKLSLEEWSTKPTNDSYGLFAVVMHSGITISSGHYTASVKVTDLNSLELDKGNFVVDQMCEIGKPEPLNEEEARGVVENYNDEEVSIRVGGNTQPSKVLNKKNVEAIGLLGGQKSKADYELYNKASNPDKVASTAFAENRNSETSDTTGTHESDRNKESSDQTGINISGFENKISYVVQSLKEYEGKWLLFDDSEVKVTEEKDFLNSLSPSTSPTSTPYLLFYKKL

| SMILES | activity change, negative = inhibition [1] | activity change, negative = inhibition [2] | activity, negative = inhibition [3] | Potency [4] | Potency [5] | Potency [6] | activity change, negative = inhibition [7] | max response [7, 15] | max response [7, 16] | outcome [8] | Potency [9] | Potency [10] | Potency [11] | Potency [12] | outcome [13] | Potency [14] |
| --- | --- | --- | --- | --- | --- | --- | --- | --- | --- | --- | --- | --- | --- | --- | --- | --- |
| O=C(Nc1cccc(F)c1)N1CC2(CCN(C(=O)c3ccco3)CC2)C1 | -3.07% (inactive) | 4.39% (inactive) | 1.12% (inactive) | > 46 µM (inactive) | inactive | inactive | 5.94% (inactive) | 1.85% | 13.6% | inactive |  |  |  |  |  |  |
| Cc1cnc(CNc2nc(-c3ccc(N(C)C)cc3)nc3ccccc23)cn1 | -17% (inactive) |  | 7.71% (inactive) | > 46 µM (inactive) | inactive | inactive | 11.9% (inactive) | 13.6% | 26% | inactive | 3.16 µM (active) | > 46 µM (inactive) | inactive | inactive | inactive |  |
| COc1ccc(CNc2cc(-c3ccccc3CN(C)C)ncn2)c(OC)c1 | -0.546% (inactive) |  | 10.5% (inactive) | > 46 µM (inactive) | inactive | inactive | 3.53% (inactive) | 8.17% | 12.8% | inactive | 15.8 µM (active) | > 46 µM (inactive) | inactive | inactive | inactive | inactive |
| CNc1ncnc2ccc(-c3cccc(NS(C)(=O)=O)c3)cc12 | -20.9% (inactive) |  | -3.45% (inactive) | > 46 µM (inactive) | inactive | inactive | 1.53% (inactive) | -9.5% | -9.46% | inactive | 0.316 µM (active) | > 46 µM (inactive) | inactive | inactive | inactive |  |
| Cc1cnc(CNc2ncnc3ccc(-c4ccccc4CN(C)C)cc23)cn1 | 16.4% (inactive) | -29.4% (inactive) | 11.7% (inactive) | > 46 µM (inactive) |  | inactive | 9.03% (inactive) | 5.18% | 15.6% | inactive | inactive | > 46 µM (inactive) |  | inactive | inactive |  |
| FC(F)(F)c1ccccc1-c1nccc(NCc2ccccc2)n1 | -1.94% (inactive) | -3.71% (inactive) | -13.7% (inactive) | > 46 µM (inactive) | inactive |  | 6.15% (inactive) | 0.814% | 5.46% | inactive | 12.6 µM (active) | > 46 µM (inactive) | inactive | inactive | inactive | 6.31 µM (active) |
| COCCNc1nc(-c2ccccc2C)nc2ccccc12 |  | -2.48% (inactive) | 5.05% (inactive) | > 46 µM (inactive) | inactive | inactive | 7.59% (inactive) | 3.47% | 22.3% | inactive | 1.26 µM (active) | > 46 µM (inactive) | inactive | inactive | inactive |  |
